Structures can show the parent of a compound that is named as a salt. ± gives the standard deviation of the averaged measurements.
Key:
[1] = test system: Saccharomyces cerevisiae BY4741 SeMeCo community; assay: mean cell size (pixel area) (pixels); higher = larger cells; conditions: 10 µM; 24 h; SM minimal medium
Procedure, shortened: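 A fluorescent Saccharomyces cerevisiae BY4741 community carrying four plasmids was used, with each plasmid complementing one auxotrophy and bearing a fluorescent marker. An overnight preculture at OD600 = 1.0 was diluted to OD600 = 0.3, and 70 µl went into 384-well plates acoustically predosed with drug (final 10 µM) in SM medium for 24 h. After paraformaldehyde fixation, cells were imaged by automated confocal microscopy and analysed in Harmony, giving the mean cell pixel area per well. Each value is the average of 3 replicates. Same SeMeCo high-content imaging drug screen: Selleck FDA-approved drugs at 10 µM, 24 h in SM medium, 384-well plates, 3 replicates.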

[2] = test system: Saccharomyces cerevisiae BY4741 SeMeCo community; assay: z-score of prototroph abundance vs DMSO median; higher = larger share of this subpopulation than in DMSO controls; conditions: 10 µM; 24 h; SM minimal medium; subpopulation (auxotrophy): Prototroph
Procedure, shortened: (§1)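 Scoring was based on each subpopulation's abundance, expressed as a z-score against the vehicle-well median. A Saccharomyces cerevisiae BY4741 community with four plasmids, each restoring one auxotrophy and encoding a distinct fluorescent protein, was pre-grown overnight to OD600 1.0, diluted to 0.3, and added at 70 µl to 384-well plates acoustically predosed with library drugs (10 µM final). It then grew 24 h in minimal SM medium before paraformaldehyde fixation and automated confocal microscopy, with single-auxotroph fluorescent strains setting thresholds and autofluorescence correction.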

[3] = test system: Saccharomyces cerevisiae BY4741 SeMeCo community; assay: z-score of subpopulation abundance vs DMSO median, subpopulation auxotrophic for M; higher = larger share of this subpopulation than in DMSO controls; conditions: 10 µM; 24 h; SM minimal medium; subpopulation (auxotrophy): M
Procedure, shortened: as §1

[4] = test system: Saccharomyces cerevisiae BY4741 SeMeCo community; assay: z-score of subpopulation abundance vs DMSO median, subpopulation auxotrophic for U; higher = larger share of this subpopulation than in DMSO controls; conditions: 10 µM; 24 h; SM minimal medium; subpopulation (auxotrophy): U
Procedure, shortened: as §1

[5] = test system: Saccharomyces cerevisiae BY4741 SeMeCo community; assay: z-score of subpopulation abundance vs DMSO median, subpopulation auxotrophic for H; higher = larger share of this subpopulation than in DMSO controls; conditions: 10 µM; 24 h; SM minimal medium; subpopulation (auxotrophy): H
Procedure, shortened: as §1

[6] = test system: Saccharomyces cerevisiae BY4741 SeMeCo community; assay: z-score of subpopulation abundance vs DMSO median, subpopulation auxotrophic for LU; higher = larger share of this subpopulation than in DMSO controls; conditions: 10 µM; 24 h; SM minimal medium; subpopulation (auxotrophy): LU
Procedure, shortened: as §1

[7] = test system: Saccharomyces cerevisiae BY4741 SeMeCo community; assay: z-score of subpopulation abundance vs DMSO median, subpopulation auxotrophic for LM; higher = larger share of this subpopulation than in DMSO controls; conditions: 10 µM; 24 h; SM minimal medium; subpopulation (auxotrophy): LM
Procedure, shortened: as §1

[8] = test system: Saccharomyces cerevisiae BY4741 SeMeCo community; assay: z-score of subpopulation abundance vs DMSO median, subpopulation auxotrophic for HM; higher = larger share of this subpopulation than in DMSO controls; conditions: 10 µM; 24 h; SM minimal medium; subpopulation (auxotrophy): HM
Procedure, shortened: as §1

[9] = test system: Saccharomyces cerevisiae BY4741 SeMeCo community; assay: z-score of subpopulation abundance vs DMSO median, subpopulation auxotrophic for HU; higher = larger share of this subpopulation than in DMSO controls; conditions: 10 µM; 24 h; SM minimal medium; subpopulation (auxotrophy): HU
Procedure, shortened: as §1

[10] = test system: Saccharomyces cerevisiae BY4741 SeMeCo community; assay: z-score of subpopulation abundance vs DMSO median, subpopulation auxotrophic for UM; higher = larger share of this subpopulation than in DMSO controls; conditions: 10 µM; 24 h; SM minimal medium; subpopulation (auxotrophy): UM
Procedure, shortened: as §1

[11] = test system: Saccharomyces cerevisiae BY4741 SeMeCo community; assay: z-score of subpopulation abundance vs DMSO median, subpopulation auxotrophic for HL; higher = larger share of this subpopulation than in DMSO controls; conditions: 10 µM; 24 h; SM minimal medium; subpopulation (auxotrophy): HL
Procedure, shortened: as §1

[12] = test system: Saccharomyces cerevisiae BY4741 SeMeCo community; assay: z-score of subpopulation abundance vs DMSO median, subpopulation auxotrophic for HLU; higher = larger share of this subpopulation than in DMSO controls; conditions: 10 µM; 24 h; SM minimal medium; subpopulation (auxotrophy): HLU
Procedure, shortened: as §1

[13] = test system: Saccharomyces cerevisiae BY4741 SeMeCo community; assay: z-score of subpopulation abundance vs DMSO median, subpopulation auxotrophic for HLM; higher = larger share of this subpopulation than in DMSO controls; conditions: 10 µM; 24 h; SM minimal medium; subpopulation (auxotrophy): HLM
Procedure, shortened: as §1

[14] = test system: Saccharomyces cerevisiae BY4741 SeMeCo community; assay: z-score of subpopulation abundance vs DMSO median, subpopulation auxotrophic for HUM; higher = larger share of this subpopulation than in DMSO controls; conditions: 10 µM; 24 h; SM minimal medium; subpopulation (auxotrophy): HUM
Procedure, shortened: as §1

[15] = test system: Saccharomyces cerevisiae BY4741 SeMeCo community; assay: z-score of subpopulation abundance vs DMSO median, subpopulation auxotrophic for LUM; higher = larger share of this subpopulation than in DMSO controls; conditions: 10 µM; 24 h; SM minimal medium; subpopulation (auxotrophy): LUM
Procedure, shortened: as §1

[16] = test system: Saccharomyces cerevisiae BY4741 SeMeCo community; assay: z-score of subpopulation abundance vs DMSO median, subpopulation auxotrophic for HLUM; higher = larger share of this subpopulation than in DMSO controls; conditions: 10 µM; 24 h; SM minimal medium; subpopulation (auxotrophy): HLUM
Procedure, shortened: as §1

Compound	mean cell size [1]	z-score of prototroph abundance [2]	z-score of subpopulation abundance [3]	z-score of subpopulation abundance [4]	z-score of subpopulation abundance [5]	z-score of subpopulation abundance [6]	z-score of subpopulation abundance [7]	z-score of subpopulation abundance [8]	z-score of subpopulation abundance [9]	z-score of subpopulation abundance [10]	z-score of subpopulation abundance [11]	z-score of subpopulation abundance [12]	z-score of subpopulation abundance [13]	z-score of subpopulation abundance [14]	z-score of subpopulation abundance [15]	z-score of subpopulation abundance [16]
NC(=O)Cc1cccc(C(=O)c2ccccc2)c1N [Nepafenac]	12.3 ± 0.27	0.25	0.62	-1.24	-0.38	-0.55	1.58	0.5	-1.05	-0.53	0.69	0.04	-0.23	-0.01	0.29	–
COc1cc(NS(=O)(=O)c2ccc(N)cc2)ncn1 [Sulfamonomethoxine]	12.3 ± 0.041	–	-0.64	–	-0.96	1.01	–	-1.46	0.5	0.65	-0.82	0.33	-0.64	0.06	0.5	0.33
C[C@@H](NCCCc1cccc(C(F)(F)F)c1)c1cccc2ccccc12 [Cinacalcet HCl]	12.17 ± 0.037	-0.37	0.31	-1.21	0.26	0.1	3.33	–	-1.71	–	–	-0.17	0.67	-0.21	–	1.57
OC(CCCN1CCCCC1)(c1ccccc1)c1ccccc1 [Diphenidol HCl]	12.4 ± 0.41	-0.42	0.98	0.63	-0.38	0.23	–	0.03	0.48	1.63	–	-0.05	-0.07	–	-0.35	-0.39
O=c1cc(-c2ccc(O)c(O)c2)oc2cc(O)cc(O)c12 [Luteolin]	12.5 ± 0.16	-0.73	-0.18	0.21	0.27	0.96	0.14	-0.39	1.42	-0.52	0.22	0.05	-0.56	-0.43	0.16	–
N#C/C(=C1/SC[C@@H](c2ccc(Cl)cc2Cl)S1)n1ccnc1 [Luliconazole]	12 ± 0.31	-8.67	-2.68	-0.31	18.4	0.85	1.33	7.54	10.5	11.7	4.75	5.26	16.8	10.6	4.52	–
CC(C)COc1ccc(CNC(=O)N(Cc2ccc(F)cc2)C2CCN(C)CC2)cc1 [Pimavanserin]	12.4 ± 0.25	-0.05	1.1	0.22	-0.39	0.32	–	-0.22	1.4	-0.58	0.41	-0.54	0.27	–	-0.56	-0.3
Cn1nnc(-c2ccc(-c3ccc(N4C[C@H](COP(=O)(O)O)OC4=O)cc3F)cn2)n1 [Tedizolid Phosphate]	–	1.14	-0.15	0.63	-0.61	-0.94	-2.14	-0.87	-0.46	-0.77	-0.86	-0.8	-0.8	–	-1.05	–
Cc1cc2c(s1)Nc1ccccc1N=C2N1CCN(C)CC1 [Olanzapine]	12.5 ± 0.2	0.17	0.84	-0.29	-0.12	-0.6	0.65	0.2	0.19	0.07	-0.15	0.07	–	-0.5	-0.6	0.21
CO[C@@]1(NC(=O)CSC[C@@H](N)C(=O)O)C(=O)N2C(C(=O)O)=C(CSc3nnnn3C)CS[C@@H]21 [Cefminox Sodium]	12.6 ± 0.55	-0.58	-0.58	0.77	1.45	0.8	-0.15	–	0.16	0	1.62	0.47	3.56	-0.35	-0.31	-0.45
CN(C)C(=O)COC(=O)Cc1ccc(OC(=O)c2ccc(NC(=N)N)cc2)cc1 [Camostat Mesilate]	12.5 ± 0.12	0.66	-0.25	-0.37	–	-0.08	-0.5	–	-0.36	-0.43	-0.35	-0.87	-0.36	–	-0.84	-0.69
CCCN1CCCC[C@H]1C(=O)Nc1c(C)cccc1C [Ropivacaine]	12.24 ± 0.031	0.72	0.5	-0.73	-0.64	-1.21	–	-0.51	-0.86	-0.14	-0.66	-0.32	-0.22	-0.48	-0.83	–
C[C@](N)(Cc1ccc(O)c(O)c1)C(=O)O [Methyldopa]	–	0.97	-1.02	–	0.34	-0.35	-0.77	-0.81	-0.06	-0.7	-0.91	-0.36	-0.36	-0.27	-1.19	-0.4
NC[C@H]1O[C@H](O[C@H]2[C@H](O)[C@@H](O[C@H]3O[C@H](CO)[C@@H](O)[C@H](N)[C@H]3O)[C@H](N)C[C@@H]2N)[C@H](O)[C@@H](O)[C@@H]1O [Kanamycin sulfate]	11.9 ± 0.26	-0.43	0.84	-0.55	1.26	-0.08	1.55	1.34	-0.5	-0.15	1.08	0.63	–	0.21	0.52	-0.1
CCC(=O)NS(=O)(=O)c1ccc(-c2c(-c3ccccc3)noc2C)cc1 [Parecoxib Sodium]	12.39 ± 0.068	-1.76	0.75	0.97	0.01	0.31	1	1.65	0.55	–	1.38	0.91	0.26	–	1.18	0.78
